Hit rate of the full screen: of about 310,000 compounds, about 14,000 (4.5%) showed an effect of 50% or more. The effect is printed as a negative number. For the sample, strong results were picked, then their nearest neighbours and some compounds at random.
Each compound was assayed against human ether-à-go-go-related gene (hERG) potassium channel (human, UniProt Q12809) (assay: primary screen, population patch clamp on CHO cells stably expressing hERG; higher = less effect of the substance).
Sequence of human ether-à-go-go-related gene (hERG) potassium channel (Q12809 whole entry, looked up): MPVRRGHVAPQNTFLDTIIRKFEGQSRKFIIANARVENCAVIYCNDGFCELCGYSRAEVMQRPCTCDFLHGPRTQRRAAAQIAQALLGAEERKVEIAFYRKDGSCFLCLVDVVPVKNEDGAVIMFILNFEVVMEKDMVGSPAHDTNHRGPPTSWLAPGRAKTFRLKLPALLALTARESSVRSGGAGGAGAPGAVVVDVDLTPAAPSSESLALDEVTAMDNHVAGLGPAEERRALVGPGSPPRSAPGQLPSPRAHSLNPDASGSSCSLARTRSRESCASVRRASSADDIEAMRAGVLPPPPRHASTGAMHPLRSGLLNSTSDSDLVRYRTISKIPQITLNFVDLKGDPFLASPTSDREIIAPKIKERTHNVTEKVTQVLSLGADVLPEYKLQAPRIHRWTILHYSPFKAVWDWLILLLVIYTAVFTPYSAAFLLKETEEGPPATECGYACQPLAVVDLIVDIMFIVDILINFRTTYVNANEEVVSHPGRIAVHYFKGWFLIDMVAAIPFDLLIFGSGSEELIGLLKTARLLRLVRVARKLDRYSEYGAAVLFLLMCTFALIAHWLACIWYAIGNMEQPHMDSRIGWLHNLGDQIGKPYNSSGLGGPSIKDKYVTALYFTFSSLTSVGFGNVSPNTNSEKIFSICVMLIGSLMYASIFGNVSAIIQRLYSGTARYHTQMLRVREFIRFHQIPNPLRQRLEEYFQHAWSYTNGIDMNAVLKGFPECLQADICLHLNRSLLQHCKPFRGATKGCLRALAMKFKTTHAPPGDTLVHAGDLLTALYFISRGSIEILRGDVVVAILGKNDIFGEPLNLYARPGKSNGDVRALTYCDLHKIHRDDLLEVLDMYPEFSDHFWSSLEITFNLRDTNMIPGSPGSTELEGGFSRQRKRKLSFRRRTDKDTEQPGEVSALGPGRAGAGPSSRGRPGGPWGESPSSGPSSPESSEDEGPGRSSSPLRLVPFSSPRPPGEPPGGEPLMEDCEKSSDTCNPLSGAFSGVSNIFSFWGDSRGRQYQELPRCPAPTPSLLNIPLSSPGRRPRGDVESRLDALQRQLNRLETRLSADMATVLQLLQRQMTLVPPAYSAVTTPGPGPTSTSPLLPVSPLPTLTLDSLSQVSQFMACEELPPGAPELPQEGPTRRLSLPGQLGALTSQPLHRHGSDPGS
`CCCCN(C)CCNC(=O)CSCc1ccc(C)cc1.O=C(O)C(=O)O` was tested, and the “hERG current change (%, negative = inhibition) at 10uM” value was -37.5%. In the case of `COc1cccc(N2CCN(C(=O)c3ccc(-c4ccccc4)cc3)CC2)c1`, the “hERG current change (%, negative = inhibition) at 10uM” value is reported as -49.5%. With `CCOc1cc2[nH]c(=S)n(CCCC(=O)NCc3ccco3)c(=O)c2cc1OCC` the “hERG current change (%, negative = inhibition) at 10uM” value was -7.08%. With `CC(=O)N1CCN(C2=NC(=O)/C(=C/c3ccc(OS(=O)(=O)c4ccccc4)cc3)S2)CC1` the “hERG current change (%, negative = inhibition) at 10uM” value was -69.6%. With `CCOCCCNCc1ccc(OC)c(OC)c1.O=C(O)C(=O)O` the “hERG current change (%, negative = inhibition) at 10uM” value was 3.24%. In the case of `c1cc(-c2sc(-c3ccncc3)c(-c3ccncc3)c2-c2ccncc2)ccn1`, the “hERG current change (%, negative = inhibition) at 10uM” value is reported as -66.6%. For `c1ccc2c3c([nH]c2c1)C1(CCNCC1)NCC3`, the “hERG current change (%, negative = inhibition) at 10uM” value was -6.06%. For `CCCCNC(=O)c1nc2ncc(Br)cn2n1`, the “hERG current change (%, negative = inhibition) at 10uM” value was -21%. With `Cc1ccc(-n2c(SCC(N)=O)nnc2-c2ccccn2)cc1C` the “hERG current change (%, negative = inhibition) at 10uM” value was 8.79%. `CCOC(=O)CSc1nc2sc3c(c2c(=O)n1-c1ccc(OC)cc1)CCN(C)C3` was tested, and the “hERG current change (%, negative = inhibition) at 10uM” value was -5.76%. For `O=c1c2ccccc2nnn1CSc1nc2ccccc2c(=O)n1Cc1ccco1`, the “hERG current change (%, negative = inhibition) at 10uM” value was -6.44%. For `CCc1cccc(C)c1NS(=O)(=O)c1cc(Br)cnc1N`, the “hERG current change (%, negative = inhibition) at 10uM” value was 8.34%. In the case of `Cc1ccc(OCCNC(=O)CCNS(=O)(=O)c2ccc(Br)cc2)cc1`, the “hERG current change (%, negative = inhibition) at 10uM” value is reported as 15.7%. In the case of `O=[N+]([O-])c1cccc(N/N=C/c2cccc(O)c2O)c1`, the “hERG current change (%, negative = inhibition) at 10uM” value is reported as 16.7%. `Cc1nc2oc3c(NCC4CCCO4)ncnc3c2c2c1COC(C)(C)C2` (stereo not shown) was tested, and the “hERG current change (%, negative = inhibition) at 10uM” value was -16.6%. With `Cc1ccc(/C=C/C(=O)N2CC(=O)Nc3ccccc32)o1` the “hERG current change (%, negative = inhibition) at 10uM” value was -24.2%. For `COc1ccccc1CC(=O)N1CCN(c2ccc(F)cc2)CC1`, the “hERG current change (%, negative = inhibition) at 10uM” value was -11.1%. `CC(=O)Nc1ccc(SC[C@H](Cc2ccccc2)N2CCN(CCc3ccccc3)CCC2=O)cc1` was tested, and the “hERG current change (%, negative = inhibition) at 10uM” value was -55.9%. For `O=C1C=C(c2cc3ccccc3s2)C[C@@H](c2ccc(F)cc2)C1`, the “hERG current change (%, negative = inhibition) at 10uM” value was 5.01%. In the case of `CCOP(=O)(OCC)C(NC(=O)c1cccs1)c1ccccc1` (stereo not shown), the “hERG current change (%, negative = inhibition) at 10uM” value is reported as 23.5%. With `COc1cc(C(CC(=O)Nc2ccc(Cl)cn2)N2Cc3ccccc3C2=O)cc(OC)c1OC` (stereo not shown) the “hERG current change (%, negative = inhibition) at 10uM” value was -68.1%. In the case of `COc1ccc(N2CCN(CCNC(=O)c3c(C)cc(=O)oc3C)CC2)cc1`, the “hERG current change (%, negative = inhibition) at 10uM” value is reported as -12.2%. With `CCCC(=O)N1CCN(c2ccc(NC(=S)NC(=O)c3cccc(C)c3)cc2)CC1` the “hERG current change (%, negative = inhibition) at 10uM” value was -18.3%. `CCOc1cc(/C=C2/NC(=O)N(CC(=O)OC)C2=O)ccc1O` was tested, and the “hERG current change (%, negative = inhibition) at 10uM” value was 3.71%. In the case of `O=C(NCc1cccnc1)C1c2ccccc2C(=O)N1C1CCCCCC1` (stereo not shown), the “hERG current change (%, negative = inhibition) at 10uM” value is reported as 2.21%. For `CN(Cc1ccccc1)S(=O)(=O)c1ccc(Cl)c(C(=O)NCCc2ccccn2)c1`, the “hERG current change (%, negative = inhibition) at 10uM” value was -61.8%. With `O=c1[nH]c(Sc2ccc([N+](=O)[O-])cc2[N+](=O)[O-])nc2ccccc12` the “hERG current change (%, negative = inhibition) at 10uM” value was 9.99%. `COc1ccc(NC(=O)c2cc(-c3ccccn3)nc3ccccc23)cc1S(=O)(=O)N(C)C` was tested, and the “hERG current change (%, negative = inhibition) at 10uM” value was -16.6%. With `CC(C)c1csc(CN2CCN(Cc3ccc(F)cc3)C(CCO)C2)n1` (stereo not shown) the “hERG current change (%, negative = inhibition) at 10uM” value was -35.3%. `N=c1c2c3c(sc2ncn1CCCO)CCCC3` was tested, and the “hERG current change (%, negative = inhibition) at 10uM” value was -19.5%. For `COc1ccc(CN(C)C(=O)CNC(=O)CNC(=O)c2ccc(Cl)cc2Cl)cc1F`, the “hERG current change (%, negative = inhibition) at 10uM” value was -43.5%. `CCC(C)NCC(=O)Nc1ccc([N+](=O)[O-])cc1C(=O)Nc1ccccc1F` (stereo not shown) was tested, and the “hERG current change (%, negative = inhibition) at 10uM” value was -34.7%. In the case of `Cc1cc(C)c(/C=C(\C#N)S(=O)(=O)c2ccccc2)[nH]1`, the “hERG current change (%, negative = inhibition) at 10uM” value is reported as 11%. For `CCCNC(=S)Nc1ccc(Br)cc1`, the “hERG current change (%, negative = inhibition) at 10uM” value was 11.8%. For `CCSc1nnc(NC(=O)C2CCCCC2C(=O)OCC(F)(F)C(F)F)s1` (stereo not shown), the “hERG current change (%, negative = inhibition) at 10uM” value was 17.9%. For `CCNc1nc(NC(C)C)nc(Nn2cnnc2)n1`, the “hERG current change (%, negative = inhibition) at 10uM” value was 9.05%. With `O=C(Cc1ccccc1)NC1CCN(C(=O)c2ccc([N+](=O)[O-])cc2)CC1` the “hERG current change (%, negative = inhibition) at 10uM” value was -47.7%. In the case of `O=C(C1CCN(Cc2cn[nH]c2-c2ccc(F)cc2F)CC1)N1CCOCC1`, the “hERG current change (%, negative = inhibition) at 10uM” value is reported as 8.72%. In the case of `CN(CCCN1CCOCC1)C(=O)c1cc(COc2cccc(C(F)(F)F)c2)on1`, the “hERG current change (%, negative = inhibition) at 10uM” value is reported as -40.5%. For `CCN(CC)C(=O)CSc1nnc(SCc2ccc(Cl)cc2)s1`, the “hERG current change (%, negative = inhibition) at 10uM” value was -3.44%. For `Cl.OC(CN1C2=NCCCN2c2ccccc21)c1ccc(Br)cc1` (stereo not shown), the “hERG current change (%, negative = inhibition) at 10uM” value was -83.9%. For `O=C(CSc1nc2ccccc2c(=O)n1Cc1ccco1)N1CCN(c2ccccc2)CC1`, the “hERG current change (%, negative = inhibition) at 10uM” value was -74.9%. With `Cc1ccc(CN2CCN(CCC(C)C)C(CCO)C2)s1` (stereo not shown) the “hERG current change (%, negative = inhibition) at 10uM” value was -29.5%. `Cc1nc2ccccn2c1C(=O)NC1CCCC1` was tested, and the “hERG current change (%, negative = inhibition) at 10uM” value was 16.2%. In the case of `CCN(CC)C(=O)CN1CCC(n2c(C)nc3cc(C(F)(F)F)ccc32)CC1`, the “hERG current change (%, negative = inhibition) at 10uM” value is reported as -32.8%. For `Cn1c(=O)c2cn(Cc3ccc(Cl)cc3)cc2n(C)c1=O`, the “hERG current change (%, negative = inhibition) at 10uM” value was -1.75%. For `CCOC(=O)N1CCN(C(=O)c2csc3c2CCCCC3)CC1`, the “hERG current change (%, negative = inhibition) at 10uM” value was 8.08%. For `O=C(CN1CCN(Cc2ccccc2)CC1)Nc1cccc(C(F)(F)F)c1`, the “hERG current change (%, negative = inhibition) at 10uM” value was -71.6%. `CCOc1ccc(NC(=O)c2c(NC(=O)CN3CCN(C)CC3)sc3c2CCC3)cc1` was tested, and the “hERG current change (%, negative = inhibition) at 10uM” value was -72.7%. With `CCOC(=O)C1CCN(C(=O)CN(c2ccc3c(c2)OCCO3)S(=O)(=O)c2ccccc2)CC1` the “hERG current change (%, negative = inhibition) at 10uM” value was -53.1%. For `COc1ccc(-n2cnc3cc(C(=O)N4CCOCC4)ccc32)cc1`, the “hERG current change (%, negative = inhibition) at 10uM” value was -15.6%. In the case of `CCc1ccc(-c2nn[nH]n2)cc1`, the “hERG current change (%, negative = inhibition) at 10uM” value is reported as 4.61%. For `CC(C)CNC(=O)CSc1nc2nn(-c3ccccc3)c(=O)c-2c2n1CCCCC2`, the “hERG current change (%, negative = inhibition) at 10uM” value was -18%. For `O=C(c1cccn2c(=O)c3cc(Br)ccc3nc12)N1CCN(c2ccccn2)CC1`, the “hERG current change (%, negative = inhibition) at 10uM” value was -33.6%. In the case of `COc1ccc(C2C3=C(CC(C)(C)CC3=O)Oc3ncn(CCO)c(=N)c32)cc1OC` (stereo not shown), the “hERG current change (%, negative = inhibition) at 10uM” value is reported as -24.5%. In the case of `O=C(COC(=O)c1cccnc1Cl)Nc1ccc2c(c1)OCO2`, the “hERG current change (%, negative = inhibition) at 10uM” value is reported as 2.28%. `CC(C)(C)OC(=O)N1CCN(c2ccc([N+](=O)[O-])cc2)CC1` was tested, and the “hERG current change (%, negative = inhibition) at 10uM” value was -73.3%. `Cc1ccc(C)c(NC(=O)NNC(=O)c2ccc3ccccc3c2O)c1` was tested, and the “hERG current change (%, negative = inhibition) at 10uM” value was 11.4%.

From PMC4336329 (PLoS ONE, 2015)
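Note: peak tail current of the secondary pulse compared with the same well before compound.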
